Reference: PubChem BioAssay
For part of these data: Results with a measured potency or affinity are listed apart. Calls of active or inactive are those of the source. Unless noted, the rule behind the calls is not given here.

Experiments:
[1] = antimalarial activity against Dd2 strain (AID 2302;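 active = growth inhibition above 50% at the single 2 µM test dose, taken to imply half-maximal potency below 2 µM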;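 note: 0% = DMSO untreated growth and 100% = chloroquine plus artemisinin killed control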); details: P. falciparum Dd2 in RBCs, LDH growth readout, 72 h; at 2 µM; stronger effect = higher value
[2] = HepG2 cytotoxicity, primary screen, cytotoxicity control for P. falciparum antimalarial project, cell-based, ATP luminescence (AID 2303;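 active = inhibition above 50%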;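 note: 0% = DMSO wells and 100% = digitonin-killed cells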); details: HepG2 viability, 24-48 h, at 10 µM, stronger effect = higher value
[3] = molecular target: L-lactate dehydrogenase (Plasmodium falciparum (isolate CDC / Honduras)) (UniProt Q27743); assay: PfLDH activity inhibition – cell lysate, 3D7 strain, counter-screen for P. falciparum growth inhibition project (AID 2304);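 note: 0% = vehicle and 100% = reference inhibitor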; details: P. falciparum 3D7 crude extract, LDH APAD/NBT absorbance; at 2 µM; stronger effect = higher value
[4] = inhibition of 3D7 malaria parasite growth – strain 3D7 (AID 2306);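 note: 0% = DMSO wells and 100% = chloroquine plus artemisinin control wells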; details: P. falciparum 3D7 erythrocytic growth, LDH absorbance, 72 h; at 2 µM; stronger effect = higher value
[5] = molecular target: Calcium-dependent protein kinase 1 (Plasmodium falciparum (isolate 3D7)) (UniProt P62344); assay: PfCDPK1 kinase inhibitors, biochemical, TCAMS library (AID 1159585; cut-off not given, nearly all actives have IC50 up to about 0.98 µM;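 note: inhibitors leave more ATP so luminescence rises with inhibition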); details: recombinant PfCDPK1, Kinase-Glo ATP depletion luminescence
[6] = molecular target: Plasmodium falciparum protein kinase 6 (PK6, PF3D7_1337100) (UniProt Q8IDW1); assay: PfPK6 kinase inhibitors, biochemical, TCAMS library (AID 1159586); details: recombinant PfPK6, Kinase-Glo ATP depletion luminescence
[7] = molecular target: Protein kinase 7 (PK7), Plasmodium falciparum 3D7 (PF3D7_0213400) (UniProt Q7YTF7); assay: inhibition of Plasmodium PK7 catalytic activity – biochemical, TCAMS antimalarial set, Kinase-Glo luminescence (AID 1159587); details: recombinant PfPK7, Kinase-Glo ATP depletion luminescence
[8] = molecular target: Calcium-dependent protein kinase 4 (Plasmodium falciparum (isolate 3D7)) (UniProt Q8IBS5); assay: PfCDPK4 kinase inhibitors, biochemical, TCAMS library (AID 1159588; cut-off not given, nearly all actives have IC50 up to about 0.91 µM); details: recombinant PfCDPK4, Kinase-Glo ATP depletion luminescence
Sequence of Calcium-dependent protein kinase 4 (Plasmodium falciparum (isolate 3D7)) (Q8IBS5 whole entry, looked up): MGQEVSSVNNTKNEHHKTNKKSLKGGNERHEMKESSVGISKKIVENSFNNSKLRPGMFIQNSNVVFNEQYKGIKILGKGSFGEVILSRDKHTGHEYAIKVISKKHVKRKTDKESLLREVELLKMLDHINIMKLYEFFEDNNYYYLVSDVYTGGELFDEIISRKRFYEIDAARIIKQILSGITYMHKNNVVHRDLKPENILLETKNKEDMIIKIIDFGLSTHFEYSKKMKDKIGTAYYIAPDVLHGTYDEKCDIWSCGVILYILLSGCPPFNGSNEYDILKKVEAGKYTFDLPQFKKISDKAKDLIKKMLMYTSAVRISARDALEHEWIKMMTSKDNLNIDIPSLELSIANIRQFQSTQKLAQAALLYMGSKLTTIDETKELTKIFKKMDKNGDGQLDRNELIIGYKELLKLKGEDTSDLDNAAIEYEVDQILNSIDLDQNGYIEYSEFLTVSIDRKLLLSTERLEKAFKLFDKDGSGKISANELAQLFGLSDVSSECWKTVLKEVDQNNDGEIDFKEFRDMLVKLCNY

Sequence of Calcium-dependent protein kinase 1 (Plasmodium falciparum (isolate 3D7)) (P62344 whole entry, looked up): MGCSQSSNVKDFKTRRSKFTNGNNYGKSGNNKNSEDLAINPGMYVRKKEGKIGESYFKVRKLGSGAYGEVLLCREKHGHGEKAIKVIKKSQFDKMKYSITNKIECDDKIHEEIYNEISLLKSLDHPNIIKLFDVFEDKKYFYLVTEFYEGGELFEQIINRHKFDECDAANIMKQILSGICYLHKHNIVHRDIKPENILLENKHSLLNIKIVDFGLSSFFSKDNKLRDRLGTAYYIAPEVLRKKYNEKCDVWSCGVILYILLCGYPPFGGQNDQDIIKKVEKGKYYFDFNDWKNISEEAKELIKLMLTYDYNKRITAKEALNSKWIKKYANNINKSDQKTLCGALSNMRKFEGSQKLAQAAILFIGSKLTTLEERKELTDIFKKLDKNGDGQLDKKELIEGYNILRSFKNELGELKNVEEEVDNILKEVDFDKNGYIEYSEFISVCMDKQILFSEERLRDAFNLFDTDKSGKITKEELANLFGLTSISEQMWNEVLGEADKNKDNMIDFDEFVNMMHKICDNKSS
Sequence of Protein kinase 7 (PK7), Plasmodium falciparum 3D7 (PF3D7_0213400) (Q7YTF7 1-343): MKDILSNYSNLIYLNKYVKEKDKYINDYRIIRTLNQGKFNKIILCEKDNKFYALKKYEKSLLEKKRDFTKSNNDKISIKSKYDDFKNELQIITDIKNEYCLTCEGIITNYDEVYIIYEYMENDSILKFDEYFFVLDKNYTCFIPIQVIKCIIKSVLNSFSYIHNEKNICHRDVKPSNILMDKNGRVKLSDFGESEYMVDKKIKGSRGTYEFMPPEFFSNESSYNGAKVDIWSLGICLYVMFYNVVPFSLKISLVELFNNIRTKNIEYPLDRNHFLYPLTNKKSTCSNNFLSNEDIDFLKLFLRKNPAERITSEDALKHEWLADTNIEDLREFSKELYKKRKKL
Sequence of Plasmodium falciparum protein kinase 6 (PK6, PF3D7_1337100) (Q8IDW1 1-305): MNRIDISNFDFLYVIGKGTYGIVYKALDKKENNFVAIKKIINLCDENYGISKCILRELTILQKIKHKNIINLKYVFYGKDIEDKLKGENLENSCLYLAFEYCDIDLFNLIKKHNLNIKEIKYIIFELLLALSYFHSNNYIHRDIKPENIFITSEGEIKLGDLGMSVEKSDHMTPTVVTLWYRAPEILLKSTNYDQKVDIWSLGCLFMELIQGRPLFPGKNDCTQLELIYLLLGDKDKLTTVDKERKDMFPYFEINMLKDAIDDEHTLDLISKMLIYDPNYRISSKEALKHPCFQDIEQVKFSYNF
Sequence of L-lactate dehydrogenase (Plasmodium falciparum (isolate CDC / Honduras)) (Q27743 whole entry, looked up): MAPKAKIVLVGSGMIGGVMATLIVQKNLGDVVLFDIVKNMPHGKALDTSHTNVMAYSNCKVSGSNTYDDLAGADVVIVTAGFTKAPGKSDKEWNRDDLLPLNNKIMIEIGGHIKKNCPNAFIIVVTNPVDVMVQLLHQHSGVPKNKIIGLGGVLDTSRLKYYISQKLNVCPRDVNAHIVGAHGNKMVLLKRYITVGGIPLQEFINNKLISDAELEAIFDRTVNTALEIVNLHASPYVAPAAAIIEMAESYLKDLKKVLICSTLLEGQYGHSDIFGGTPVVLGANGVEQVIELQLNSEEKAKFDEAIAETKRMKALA

CN1CCN(c2cccc(-c3nnc(-c4ccc(OCC(=O)NCc5ccc(C(F)(F)F)cc5)c([N+](=O)[O-])c4)o3)c2)CC1
active: growth inhibition [4] 90%
inactive: growth inhibition [1] 44% | inhibition [2] 35% | inhibition [3] -4% | outcome [5] | outcome [6] | outcome [7] | outcome [8]

CCN(CCCN1CCCCC1)c1cc(C)nc(Nc2ccc(Oc3ccccc3)cc2)n1
inactive: inhibition [3] -3% | outcome [5] | outcome [6] | outcome [7] | outcome [8]
active: growth inhibition [1] 99% | inhibition [2] 50% | growth inhibition [4] 101%

C[C@H](NC(=O)c1c(CN2CCN(C(=O)C(C)(C)C)CC2)c(-c2cccs2)nc2ccccc12)C1CCCCC1
active: growth inhibition [1] 62% | growth inhibition [4] 89%
inactive: inhibition [2] 2% | inhibition [3] 3% | outcome [5] | outcome [6] | outcome [7] | outcome [8]

COc1cc(N(C)Cc2cnc3nc(N)nc(N)c3n2)cc(OC)c1OC
active: growth inhibition [4] 95%
inactive: growth inhibition [1] 2% | inhibition [2] 32% | inhibition [3] 1% | outcome [5] | outcome [6] | outcome [7] | outcome [8]

CC(C)(C)c1ccc(CN2CCC(CNC(=O)c3cc(-c4cccc(Cl)c4)cs3)C2)cc1 (configuration not stated)
inactive: inhibition [2] 44% | inhibition [3] 1% | outcome [5] | outcome [6] | outcome [7] | outcome [8]
active: growth inhibition [1] 83% | growth inhibition [4] 101%

Oc1ccc2ccccc2c1CNCCC1CCCCC1
inactive: inhibition [2] 16% | inhibition [3] 5% | outcome [5] | outcome [6] | outcome [7] | outcome [8]
active: growth inhibition [1] 99% | growth inhibition [4] 99%

Cn1cnc2c(Nc3ccncc3)nc(-c3ccc4ccccc4c3)nc21
active: growth inhibition [1] 66% | inhibition [2] 55% | growth inhibition [4] 96%
inactive: inhibition [3] 7% | outcome [5] | outcome [6] | outcome [7] | outcome [8]

Cc1c(S(=O)(=O)Nc2ccc3nccc(N4CCN[C@H](C)C4)c3c2)sc2ccc(Cl)cc12
inactive: growth inhibition [1] 0% | inhibition [2] 16% | inhibition [3] -3% | outcome [5] | outcome [6] | outcome [7] | outcome [8]
active: growth inhibition [4] 96%

CC(Oc1ccc(Cl)cc1)C(=O)NCCC1CCN(CCCCCNC(=O)/C=C/c2ccc(Cl)c(Cl)c2)CC1 (configuration not stated)
active: growth inhibition [4] 89%
inactive: growth inhibition [1] 20% | inhibition [2] 48% | inhibition [3] -5% | outcome [5] | outcome [6] | outcome [7] | outcome [8]

CN1CCC(C(=O)N(Cc2ccc(-c3ccc(CNCCc4ccc(S(C)(=O)=O)cc4)cn3)cc2)C2Cc3ccccc3C2)CC1
active: growth inhibition [4] 98%
inactive: growth inhibition [1] 49% | inhibition [2] 21% | inhibition [3] -2% | outcome [5] | outcome [6] | outcome [7] | outcome [8]

CCCC(=O)Nc1ccc(OCCCN(Cc2cccc(C(F)(F)F)c2)c2ccc(C#N)c(C(F)(F)F)c2)cc1
inactive: inhibition [2] -12% | inhibition [3] -5% | outcome [5] | outcome [6] | outcome [7] | outcome [8]
active: growth inhibition [1] 89% | growth inhibition [4] 90%

FC(F)(F)c1cc(Nc2ncnc3ccc(Br)cc23)ccc1OCc1ccccc1
inactive: growth inhibition [1] 9% | inhibition [2] 12% | inhibition [3] 6% | outcome [5] | outcome [6] | outcome [7] | outcome [8]
active: growth inhibition [4] 87%

CC(C)c1cc(Oc2c(I)cc(CCNCc3ccccc3)cc2I)ccc1O
active: growth inhibition [1] 54% | growth inhibition [4] 95%
inactive: inhibition [2] 42% | inhibition [3] 4% | outcome [5] | outcome [6] | outcome [7] | outcome [8]

O=C(Nc1ccc2c(c1)CCN2C1CCN(Cc2cccc(C(F)(F)F)c2)C1)c1ccco1 (configuration not stated)
inactive: inhibition [2] 4% | inhibition [3] -1% | outcome [5] | outcome [6] | outcome [7] | outcome [8]
active: growth inhibition [1] 92% | growth inhibition [4] 95%

CC(=O)Nc1nc(C(=O)Nc2cccc(-c3cccc(-c4nc5ccccc5[nH]4)c3)c2)cs1
active: growth inhibition [1] 82% | growth inhibition [4] 100%
inactive: inhibition [2] 31% | inhibition [3] 0% | outcome [5] | outcome [6] | outcome [7] | outcome [8]

NC(=O)C1CCN(Cc2ccc(-c3ccc(-c4nc5ccc(C(F)(F)F)cc5[nH]4)s3)cc2)CC1
active: growth inhibition [1] 91% | growth inhibition [4] 99%
inactive: inhibition [2] 22% | inhibition [3] -5% | outcome [5] | outcome [6] | outcome [7] | outcome [8]

COc1ccc(NS(=O)(=O)c2ccc(C(=O)Nc3ccc(OC(F)(F)F)cc3)cc2)cc1N1CCN(CC2CC2)CC1
active: growth inhibition [4] 89%
inactive: growth inhibition [1] -2% | inhibition [2] 18% | inhibition [3] 3% | outcome [5] | outcome [6] | outcome [7] | outcome [8]

COc1cccc(CN2CCCC(OC(c3ccc(F)cc3)c3ccc(F)cc3)C2)c1O (configuration not stated)
active: growth inhibition [1] 95% | growth inhibition [4] 95%
inactive: inhibition [2] 8% | inhibition [3] 5% | outcome [5] | outcome [6] | outcome [7] | outcome [8]

COc1cc(Nc2nccc(N3CCC(NC(=O)Nc4ccc5c(c4)OCO5)C3)n2)cc(OC)c1OC (configuration not stated)
active: growth inhibition [1] 74% | growth inhibition [4] 96%
inactive: inhibition [2] 9% | inhibition [3] -1% | outcome [5] | outcome [6] | outcome [7] | outcome [8]

COc1ccccc1N1CCN(CCCCNC(=O)c2ccc(NC(=O)c3cc4ccccc4o3)cc2)CC1
inactive: growth inhibition [1] 2% | inhibition [2] 9% | inhibition [3] -1% | outcome [5] | outcome [6] | outcome [7] | outcome [8]
active: growth inhibition [4] 84%

COc1ccc(CNCc2ccccc2)cc1-c1ccc(OC)c(S(=O)(=O)NCCN2CCCC2)c1
active: growth inhibition [1] 55% | growth inhibition [4] 100%
inactive: inhibition [2] 14% | inhibition [3] -5% | outcome [5] | outcome [6] | outcome [7] | outcome [8]

O=C(/C=C/c1ccccc1O)NCCCCCN1CCC(c2c[nH]c3ccccc23)CC1
active: growth inhibition [4] 95%
inactive: growth inhibition [1] 1% | inhibition [2] 7% | inhibition [3] -5% | outcome [5] | outcome [6] | outcome [7] | outcome [8]

COc1cccc2c1CCN(CCN1CCC(CNC(=O)c3ccc(-c4ccc(C#N)cc4)cc3)CC1)C2
inactive: inhibition [3] 6% | outcome [5] | outcome [6] | outcome [7] | outcome [8]
active: growth inhibition [1] 98% | inhibition [2] 57% | growth inhibition [4] 99%

CS(=O)(=O)CCNCc1nc(-c2ccc3ncnc(Nc4ccc(OCc5ccccc5)c(Cl)c4)c3c2)cs1
inactive: inhibition [2] 13% | inhibition [3] 2% | outcome [5] | outcome [6] | outcome [7] | outcome [8]
active: growth inhibition [1] 55% | growth inhibition [4] 99%

C=CCN1C(=O)C(=Cc2cc(Br)ccc2O)SC1=Nc1ccccc1
active: growth inhibition [1] 55% | growth inhibition [4] 96%
inactive: inhibition [2] -4% | inhibition [3] -4% | outcome [5] | outcome [6] | outcome [7] | outcome [8]

O=S(=O)(Nc1ccc2nccc(N3CCNCC3)c2c1)c1ccc2oc3ccccc3c2c1
active: growth inhibition [4] 101%
inactive: growth inhibition [1] 2% | inhibition [2] 16% | inhibition [3] -5% | outcome [5] | outcome [6] | outcome [7] | outcome [8]

CC(=O)Nc1sc(C)c(C)c1CN1CCc2ccccc2C1
inactive: inhibition [2] -8% | inhibition [3] 1% | outcome [5] | outcome [6] | outcome [7] | outcome [8]
active: growth inhibition [1] 94% | growth inhibition [4] 93%

COc1ccc2ccccc2c1C=NNc1cc(C)nc2cc(C(F)(F)F)ccc12
active: growth inhibition [4] 92%
inactive: growth inhibition [1] 4% | inhibition [2] 1% | inhibition [3] 0% | outcome [5] | outcome [6] | outcome [7] | outcome [8]

FC(F)(F)Oc1ccc(Nc2cc(-c3ccncc3)nc(-c3cccnc3)n2)cc1
inactive: inhibition [2] 24% | inhibition [3] 0% | outcome [5] | outcome [6] | outcome [7] | outcome [8]
active: growth inhibition [1] 52% | growth inhibition [4] 94%

C#CCCOc1ccc2ccccc2c1CNCCCCCCNCc1c(OCCC#C)ccc2ccccc12
active: growth inhibition [1] 65% | inhibition [2] 100% | growth inhibition [4] 100%
inactive: inhibition [3] 2% | outcome [5] | outcome [6] | outcome [7] | outcome [8]

CC(=O)N(C)c1cccc(C(=O)Nc2cccc(-c3cccc(-c4nc5ccc(C(F)(F)F)cc5[nH]4)c3)c2)c1
inactive: growth inhibition [1] 41% | inhibition [2] 49% | inhibition [3] -5% | outcome [5] | outcome [6] | outcome [7] | outcome [8]
active: growth inhibition [4] 97%

CC(CCCCC(=O)Nc1ccc(CC(C)NCCc2cccc(Cl)c2)cc1)NCCc1cccc(Cl)c1 (configuration not stated)
active: growth inhibition [4] 91%
inactive: growth inhibition [1] -1% | inhibition [2] 28% | inhibition [3] -1% | outcome [5] | outcome [6] | outcome [7] | outcome [8]

Cc1cccc2[nH]c(-c3ccc(-c4ccc(C(=O)NCCN5CCCC5)cc4)s3)nc12
active: growth inhibition [4] 100%
inactive: growth inhibition [1] 13% | inhibition [2] 20% | inhibition [3] 3% | outcome [5] | outcome [6] | outcome [7] | outcome [8]

C=C(NC(=O)c1cc(C)cc(C)c1)C(=O)OC
active: growth inhibition [4] 95%
inactive: growth inhibition [1] -2% | inhibition [2] 21% | inhibition [3] -3% | outcome [5] | outcome [6] | outcome [7] | outcome [8]

COc1nc2c(CCN3CC[C@H](NCc4cc(C#N)c5c(c4)OCCO5)[C@H](O)C3)ccnc2cc1F
active: growth inhibition [4] 95%
inactive: growth inhibition [1] 41% | inhibition [2] 18% | inhibition [3] -3% | outcome [5] | outcome [6] | outcome [7] | outcome [8]

CN(C)CCCc1cc2c(cc1Cl)CCN2C(=O)Nc1ccc(-c2ccncc2)c2ccccc12
inactive: growth inhibition [1] -2% | inhibition [2] 4% | inhibition [3] -2% | outcome [5] | outcome [6] | outcome [7] | outcome [8]
active: growth inhibition [4] 94%

CCNc1cc(C(=O)N[C@@H](Cc2ccccc2)[C@H](O)CNC(C)Cc2cccc(Cl)c2)cc(N2CCCCS2(=O)=O)c1 (some centres not stated)
inactive: inhibition [2] -6% | inhibition [3] 1% | outcome [5] | outcome [6] | outcome [7] | outcome [8]
active: growth inhibition [1] 77% | growth inhibition [4] 98%

COc1cc(Cc2cnc(N)nc2N)cc(OCCCCCCN2C(=O)c3ccccc3C2=O)c1OC
active: growth inhibition [4] 95%
inactive: growth inhibition [1] 3% | inhibition [2] 15% | inhibition [3] 2% | outcome [5] | outcome [6] | outcome [7] | outcome [8]

CCC[C@@H]([C@@H](CC(C)C)C(=O)N[C@@H](CCCNc1nccc(C(F)(F)F)n1)C(=O)Nc1nccs1)N(O)C=O
active: growth inhibition [1] 98% | growth inhibition [4] 99%
inactive: inhibition [2] -4% | inhibition [3] 8% | outcome [5] | outcome [6] | outcome [7] | outcome [8]
